Data as given in PMC11006913.
Residue numbers refer to the chain shown, from its start.

Legend:
Test in all cases: PBM; 200 nM protein, PBS
Settings in all cases: dsDNA, one strand shown
HOXA4 [1] = target: HOXA4 (Homo sapiens, UniProt Q00056 201-287, W262R)
VENTX = target: T1, VENTX (Homo sapiens, UniProt O95231 78-163)
T1 sequence: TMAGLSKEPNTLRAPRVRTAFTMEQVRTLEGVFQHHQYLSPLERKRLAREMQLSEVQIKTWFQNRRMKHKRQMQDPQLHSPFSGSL

HOXA7 [2] = target: HOXA7 (Homo sapiens, UniProt P31268 116-202)
PAX4 [3] = target: T2, PAX4 (Homo sapiens, UniProt O43316 9-242)
T2 sequence: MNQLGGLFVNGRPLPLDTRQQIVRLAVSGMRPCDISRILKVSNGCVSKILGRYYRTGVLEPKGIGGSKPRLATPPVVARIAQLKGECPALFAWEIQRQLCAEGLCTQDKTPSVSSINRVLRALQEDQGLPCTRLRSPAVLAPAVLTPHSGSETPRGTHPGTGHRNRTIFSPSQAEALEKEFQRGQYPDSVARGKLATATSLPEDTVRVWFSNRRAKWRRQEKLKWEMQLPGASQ

HOXA4 [4] = target: HOXA4 (Homo sapiens, UniProt Q00056 201-287)
VAX1 = VAX1 (Homo sapiens, UniProt Q5SQQ9 86-172)
PAX4 [5] = target: T3, PAX4 (Homo sapiens, UniProt O43316 9-242, R227W)
T3 sequence: T2 sequence with R219W

HOXA2 [6] = target: HOXA2 (Homo sapiens, UniProt O43364 129-215, Y150S)
HOXA7 [7] = target: HOXA7 (Homo sapiens, UniProt P31268 116-202, W177C)
HOXA2 [8] = target: HOXA2 (Homo sapiens, UniProt O43364 129-215)
HOXB6 = HOXB6 (Homo sapiens, UniProt P17509 132-218)
HOXB9 = HOXB9 (Homo sapiens, UniProt P17482 171-250, T197M)
HOXC9 = HOXC9 (Homo sapiens, UniProt P31274 178-260, K195R)
HOXC10 = HOXC10 (Homo sapiens, UniProt Q9NYD6 254-340, K271E)
Sequence of HOXC10 (Q9NYD6 254-340 K271E): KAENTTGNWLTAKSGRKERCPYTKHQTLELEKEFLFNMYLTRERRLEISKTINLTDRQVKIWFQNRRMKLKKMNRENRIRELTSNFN

Sequence of HOXA4 (Homo sapiens, UniProt Q00056 201-287) (Q00056 201-287): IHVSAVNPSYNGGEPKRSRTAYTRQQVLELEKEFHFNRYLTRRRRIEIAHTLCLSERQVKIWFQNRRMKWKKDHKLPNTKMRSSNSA
Sequence of HOXA7 (Homo sapiens, UniProt P31268 116-202) (P31268 116-202): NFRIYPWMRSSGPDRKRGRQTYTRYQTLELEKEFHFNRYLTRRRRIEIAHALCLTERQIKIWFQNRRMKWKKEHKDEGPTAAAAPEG
Sequence of HOXA2 (Homo sapiens, UniProt O43364 129-215, Y150S) (O43364 129-215 Y150S): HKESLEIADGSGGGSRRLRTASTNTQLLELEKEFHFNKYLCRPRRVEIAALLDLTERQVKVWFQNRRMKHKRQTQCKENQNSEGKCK
Sequence of HOXA2 (Homo sapiens, UniProt O43364 129-215) (O43364 129-215): as the sequence (O43364 129-215 Y150S) above, with S22Y counted along it
Sequence of HOXA4 (Homo sapiens, UniProt Q00056 201-287, W262R) (Q00056 201-287 W262R): as the sequence (Q00056 201-287) above, with W62R counted along it
Sequence of HOXB6 (P17509 132-218): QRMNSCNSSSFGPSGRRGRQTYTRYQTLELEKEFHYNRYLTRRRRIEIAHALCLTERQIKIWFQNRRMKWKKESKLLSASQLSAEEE
Sequence of HOXA7 (Homo sapiens, UniProt P31268 116-202, W177C) (P31268 116-202 W177C): as the sequence (P31268 116-202) above, with W62C counted along it
Sequence of VAX1 (Q5SQQ9 86-172): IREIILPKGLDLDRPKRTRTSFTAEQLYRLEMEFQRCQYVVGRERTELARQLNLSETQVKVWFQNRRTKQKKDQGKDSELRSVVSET
Sequence of HOXB9 (P17482 171-250 T197M): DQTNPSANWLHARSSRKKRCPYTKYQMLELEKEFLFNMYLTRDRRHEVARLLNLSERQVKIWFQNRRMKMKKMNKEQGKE
Sequence of HOXC9 (P31274 178-260 K195R): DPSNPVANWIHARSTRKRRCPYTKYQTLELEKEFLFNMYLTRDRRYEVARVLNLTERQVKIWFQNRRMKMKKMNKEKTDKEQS

| Sequence | binding signal (HOXA4 [1]) | binding signal (VENTX) | binding signal (HOXA7 [2]) | binding signal (PAX4 [3]) | binding signal (HOXA4 [4]) | binding signal (VAX1) | binding signal (PAX4 [5]) | binding signal (HOXA2 [6]) | binding signal (HOXA7 [7]) | binding signal (HOXA2 [8]) | binding signal (HOXB6) | binding signal (HOXB9) | binding signal (HOXC9) | binding signal (HOXC10) |
| --- | --- | --- | --- | --- | --- | --- | --- | --- | --- | --- | --- | --- | --- | --- |
| CAATTAGC | 10.5 upbm affinity estimate (log intensity, higher = more binding, comparable within an allelic series) | 13.1 upbm affinity estimate (log intensity, higher = more binding, comparable within an allelic series) | 11.3 upbm affinity estimate (log intensity, higher = more binding, comparable within an allelic series) | 12.2 upbm affinity estimate (log intensity, higher = more binding, comparable within an allelic series) | 13.9 upbm affinity estimate (log intensity, higher = more binding, comparable within an allelic series) | 13.5 upbm affinity estimate (log intensity, higher = more binding, comparable within an allelic series) | 10.8 upbm affinity estimate (log intensity, higher = more binding, comparable within an allelic series) | 10.7 upbm affinity estimate (log intensity, higher = more binding, comparable within an allelic series) | 8.77 upbm affinity estimate (log intensity, higher = more binding, comparable within an allelic series) | 12.6 upbm affinity estimate (log intensity, higher = more binding, comparable within an allelic series) | – | – | – | – |
| CAATTATC | 10.5 upbm affinity estimate (log intensity, higher = more binding, comparable within an allelic series) | – | 11.2 upbm affinity estimate (log intensity, higher = more binding, comparable within an allelic series) | – | 13.6 upbm affinity estimate (log intensity, higher = more binding, comparable within an allelic series) | – | – | 10.9 upbm affinity estimate (log intensity, higher = more binding, comparable within an allelic series) | 8.91 upbm affinity estimate (log intensity, higher = more binding, comparable within an allelic series) | 12.1 upbm affinity estimate (log intensity, higher = more binding, comparable within an allelic series) | 11.6 upbm affinity estimate (log intensity, higher = more binding, comparable within an allelic series) | – | – | – |
| AATTAACA | 10.8 upbm affinity estimate (log intensity, higher = more binding, comparable within an allelic series) | 12.4 upbm affinity estimate (log intensity, higher = more binding, comparable within an allelic series) | 11.3 upbm affinity estimate (log intensity, higher = more binding, comparable within an allelic series) | 12.5 upbm affinity estimate (log intensity, higher = more binding, comparable within an allelic series) | 13.7 upbm affinity estimate (log intensity, higher = more binding, comparable within an allelic series) | 12.9 upbm affinity estimate (log intensity, higher = more binding, comparable within an allelic series) | 11.2 upbm affinity estimate (log intensity, higher = more binding, comparable within an allelic series) | 11 upbm affinity estimate (log intensity, higher = more binding, comparable within an allelic series) | 8.91 upbm affinity estimate (log intensity, higher = more binding, comparable within an allelic series) | 12.2 upbm affinity estimate (log intensity, higher = more binding, comparable within an allelic series) | 11.7 upbm affinity estimate (log intensity, higher = more binding, comparable within an allelic series) | 9.97 upbm affinity estimate (log intensity, higher = more binding, comparable within an allelic series) | – | – |
| GGCAGGCC | – | – | – | 9.17 upbm affinity estimate (log intensity, higher = more binding, comparable within an allelic series) | – | – | 9.12 upbm affinity estimate (log intensity, higher = more binding, comparable within an allelic series) | – | – | – | – | – | – | – |
| ACTAATTA | 10.9 upbm affinity estimate (log intensity, higher = more binding, comparable within an allelic series) | 13.3 upbm affinity estimate (log intensity, higher = more binding, comparable within an allelic series) | 12.1 upbm affinity estimate (log intensity, higher = more binding, comparable within an allelic series) | 12.7 upbm affinity estimate (log intensity, higher = more binding, comparable within an allelic series) | 14.2 upbm affinity estimate (log intensity, higher = more binding, comparable within an allelic series) | 14 upbm affinity estimate (log intensity, higher = more binding, comparable within an allelic series) | 11.4 upbm affinity estimate (log intensity, higher = more binding, comparable within an allelic series) | 11 upbm affinity estimate (log intensity, higher = more binding, comparable within an allelic series) | 8.93 upbm affinity estimate (log intensity, higher = more binding, comparable within an allelic series) | 13.3 upbm affinity estimate (log intensity, higher = more binding, comparable within an allelic series) | 12.4 upbm affinity estimate (log intensity, higher = more binding, comparable within an allelic series) | 10.1 upbm affinity estimate (log intensity, higher = more binding, comparable within an allelic series) | 12.5 upbm affinity estimate (log intensity, higher = more binding, comparable within an allelic series) | 11.9 upbm affinity estimate (log intensity, higher = more binding, comparable within an allelic series) |
| CTCAATTA | 10.4 upbm affinity estimate (log intensity, higher = more binding, comparable within an allelic series) | – | – | – | 13.6 upbm affinity estimate (log intensity, higher = more binding, comparable within an allelic series) | 12.9 upbm affinity estimate (log intensity, higher = more binding, comparable within an allelic series) | – | 10.8 upbm affinity estimate (log intensity, higher = more binding, comparable within an allelic series) | – | 12.1 upbm affinity estimate (log intensity, higher = more binding, comparable within an allelic series) | – | – | – | – |
| CTAATTGA | 10.5 upbm affinity estimate (log intensity, higher = more binding, comparable within an allelic series) | 12.8 upbm affinity estimate (log intensity, higher = more binding, comparable within an allelic series) | – | 12.2 upbm affinity estimate (log intensity, higher = more binding, comparable within an allelic series) | 13.9 upbm affinity estimate (log intensity, higher = more binding, comparable within an allelic series) | 13.5 upbm affinity estimate (log intensity, higher = more binding, comparable within an allelic series) | 10.7 upbm affinity estimate (log intensity, higher = more binding, comparable within an allelic series) | 10.6 upbm affinity estimate (log intensity, higher = more binding, comparable within an allelic series) | – | 12.6 upbm affinity estimate (log intensity, higher = more binding, comparable within an allelic series) | – | – | – | – |
